Measurements taken from PubChem BioAssay (NCI).
Compounds without any hit were thinned out: in the full panel of roughly 79,000, 15% have a hit. Active and inactive are the calls of the source. Rule as the data show it: active = growth inhibition above about 70%; inactive = the rest.

Experiments:
[1] = NCI Yeast Anticancer Drug Screen. Data for the rad50 strain (AID 155);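 also: 0% = growth of vehicle-only cultures of the same strain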; conditions: S. cerevisiae rad50 strain growth inhibition, hits give high values
Summary of the method: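 Readout: growth inhibition relative to vehicle-treated cultures. Compound exposure was carried out in a genetically defined yeast strain deficient in DNA damage repair.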

[2] = NCI Yeast Anticancer Drug Screen. Data for the mec2-1 strain (AID 157); conditions: S. cerevisiae mec2-1 strain, hits give high values
Summary of the method: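 Growth inhibition is read against vehicle-treated controls after compound exposure of the mec2-1 yeast strain, which is defective in DNA damage repair or cell cycle control.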

[3] = NCI Yeast Anticancer Drug Screen. Data for the sgs1 mgt1 strain (AID 161);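 also: 0% = growth of cultures given vehicle only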; conditions: S. cerevisiae sgs1 mgt1 strain, hits give high values
Summary of the method: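 Yeast cells carrying a defined DNA-repair defect were exposed to test compounds. Growth inhibition was measured relative to vehicle-treated controls.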

[4] = NCI Yeast Anticancer Drug Screen. Data for the cln2 rad14 strain (AID 165);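 also: 0% = growth equal to vehicle treated cultures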; conditions: S. cerevisiae cln2 rad14 strain, hits give high values
Summary of the method: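 Growth inhibition, relative to vehicle-treated controls, is the read-out. The test organism is a yeast strain with defined genetic alterations, cln2 rad14.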

[5] = NCI Yeast Anticancer Drug Screen. Data for the bub3 strain (AID 167); conditions: S. cerevisiae bub3 mutant strain, hits give high values
Summary of the method: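 Readout: yeast growth inhibition, expressed relative to vehicle-only wells. The test organism is a mutant strain from a panel with lesions in DNA repair or checkpoint genes.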

[6] = NCI Yeast Anticancer Drug Screen. Data for the mlh1 rad18 strain (AID 175); conditions: S. cerevisiae mlh1 rad18 strain growth inhibition, hits give high values
Summary of the method: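 Cells of a genetically altered yeast strain, deficient in DNA damage repair, were treated with compound. Their growth was then compared with that of vehicle-treated cultures to give inhibition.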

[7] = at 5.0 µM (retest, dose inferred, filed as 0.5)
[8] = at 50.0 µM (retest, dose inferred, filed as 5.0)

SMILES | growth inhibition [1, 7] | growth inhibition [1, 8] | growth inhibition ([1]; at 50.0 µM) | growth inhibition [2, 7] | growth inhibition [2, 8] | growth inhibition ([2]; at 50.0 µM) | growth inhibition [3, 7] | growth inhibition [3, 8] | growth inhibition ([3]; at 50.0 µM) | growth inhibition [4, 7] | growth inhibition [4, 8] | growth inhibition ([4]; at 50.0 µM) | growth inhibition [5, 7] | growth inhibition [5, 8] | growth inhibition ([5]; at 50.0 µM) | growth inhibition [6, 7] | growth inhibition [6, 8] | growth inhibition ([6]; at 50.0 µM)
CC(C)C(C)OC(=O)Nc1cccc(O)c1 (stereo unspecified) | -142% (inactive) | -141% (inactive) | 35.3% (inactive) | -48% (inactive) | -53% (inactive) | 3.15% (inactive) | -66% (inactive) | -48% (inactive) | 18.1% (inactive) | -50% (inactive) | -54% (inactive) | 46.5% (inactive) | -67% (inactive) | -74% (inactive) | 2.3% (inactive) | -144% (inactive) | -102% (inactive) | 18.4% (inactive)
CC(=O)OC1C(C)OC(OC(=O)C2CCC3C(C2)OC2(CC(OC(=O)/C=C/c4ccccc4)C(C)CO2)C32CO2)C(OC2OC(C)C(O)C(OC(C)=O)C2O)C1O (stereo unspecified) | 34% (inactive) | 97% (active) | 87.9% (active) | 36% (inactive) | 99% (active) | 92% (active) | 30% (inactive) | 99% (active) | 91.5% (active) | 45% (inactive) | 96% (active) | 88.1% (active) | 31% (inactive) | 99% (active) | 90.2% (active) | 31% (inactive) | 97% (active) | 85.2% (active)
CN1CCN(CCOC(=O)N2c3ccccc3Sc3ccccc32)CC1 | 1% (inactive) | 1% (inactive) | 9.45% (inactive) | 2% (inactive) | -2% (inactive) | -13.2% (inactive) | -1% (inactive) | 2% (inactive) | 45.5% (inactive) | 0% (inactive) | 1% (inactive) | -13.9% (inactive) | -2% (inactive) | -4% (inactive) | 15.6% (inactive) | -4% (inactive) | -3% (inactive) | 4.4% (inactive)
O=C1C=CC(=O)N1C1c2ccccc2-c2ccccc21 | 99% (active) | 99% (active) | 99.5% (active) | 100% (active) | 100% (active) | 99.1% (active) | 99% (active) | 100% (active) | 99.5% (active) | 77% (active) | 99% (active) | 98% (active) | 100% (active) | 100% (active) | 99.5% (active) | 99% (active) | 99% (active) | 97.1% (active)
CC(C)C1(c2ccccc2)C(=O)c2ccccc2C1=O | -6% (inactive) | 42% (inactive) | 71.8% (active) | -7% (inactive) | 50% (inactive) | 77.5% (active) | -5% (inactive) | 73% (active) | 84.7% (active) | 2% (inactive) | 10% (inactive) | 68.2% (inactive) | -11% (inactive) | 14% (inactive) | 79.2% (active) | -8% (inactive) | 37% (inactive) | 46.1% (inactive)
CCOC(=O)c1[nH]n(-c2ccccc2)c(=O)c1/C=N/C(=S)Nc1ccccc1OC | -7% (inactive) | -3% (inactive) | 0.4% (inactive) | -14% (inactive) | -11% (inactive) | -31.6% (inactive) | -5% (inactive) | -3% (inactive) | -18.1% (inactive) | -23% (inactive) | -12% (inactive) | 44.6% (inactive) | 0% (inactive) | -9% (inactive) | 10.1% (inactive) | -2% (inactive) | 1% (inactive) | -16.2% (inactive)
COc1cccc(N2C(=O)C3CC(CC(C)(C)C)c4c([nH]c5ccccc45)C3C2=O)c1 (stereo unspecified) | 10% (inactive) | 33% (inactive) | 33.6% (inactive) | 10% (inactive) | 22% (inactive) | 27.6% (inactive) | 13% (inactive) | 20% (inactive) | 35.9% (inactive) | -4% (inactive) | 33% (inactive) | 19.7% (inactive) | 13% (inactive) | 11% (inactive) | 63.4% (inactive) | 8% (inactive) | 30% (inactive) | 23.3% (inactive)
CC(=O)Nc1ccc2c(c1)[nH]c(=O)c1cc(Cl)ccc12 | 60% (inactive) | 96% (active) | 82.8% (active) | 18% (inactive) | 63% (inactive) | -1.45% (inactive) | 12% (inactive) | 72% (active) | 7.25% (inactive) | -20% (inactive) | 76% (active) | 0.95% (inactive) | 4% (inactive) | 7% (inactive) | -7.95% (inactive) | 29% (inactive) | 91% (active) | 35.5% (inactive)
COc1ccc(NC(=O)CCC(NS(=O)(=O)c2ccc(C)cc2)C(=O)O)cc1 (stereo unspecified) | -6% (inactive) | -3% (inactive) | 19.4% (inactive) | -4% (inactive) | -5% (inactive) | 8.6% (inactive) | -7% (inactive) | -23% (inactive) | 7.7% (inactive) | -8% (inactive) | -17% (inactive) | 10.4% (inactive) | -2% (inactive) | 2% (inactive) | 51.9% (inactive) | -3% (inactive) | -3% (inactive) | 19.1% (inactive)
NNC(=O)NN=C(c1ccccc1)c1ccccc1 | 0% (inactive) | 16% (inactive) | 1.5% (inactive) | -2% (inactive) | 1% (inactive) | -13.2% (inactive) | -3% (inactive) | 0% (inactive) | 11.4% (inactive) | 0% (inactive) | -12% (inactive) | -26.5% (inactive) | -4% (inactive) | -1% (inactive) | 3.95% (inactive) | -11% (inactive) | 1% (inactive) | 33.1% (inactive)
CC1CN(CC(O)c2ccc(Br)cc2)CC(C)O1 (stereo unspecified) | 13% (inactive) | 30% (inactive) | 58.5% (inactive) | 6% (inactive) | 28% (inactive) | 34.2% (inactive) | 8% (inactive) | 56% (inactive) | 66.5% (inactive) | 8% (inactive) | 46% (inactive) | 68.7% (inactive) | 12% (inactive) | 48% (inactive) | 54.6% (inactive) | 29% (inactive) | 61% (inactive) | 41.8% (inactive)
O/N=C(/C[n+]1csc2ccccc21)c1ccccc1 | -6% (inactive) | 82% (active) | 35.3% (inactive) | -8% (inactive) | 34% (inactive) | 79.5% (active) | -9% (inactive) | 87% (active) | 73.7% (active) | -6% (inactive) | 32% (inactive) | 37% (inactive) | 12% (inactive) | 76% (active) | 76.8% (active) | 1% (inactive) | 88% (active) | 48% (inactive)
CC(=O)c1ccc(OCc2ccccc2)cc1 | 1% (inactive) | -6% (inactive) | -2.25% (inactive) | 1% (inactive) | 5% (inactive) | -15.5% (inactive) | 16% (inactive) | -6% (inactive) | -17.9% (inactive) | -3% (inactive) | 2% (inactive) | 63.9% (inactive) | 2% (inactive) | 3% (inactive) | 9.75% (inactive) | -3% (inactive) | -9% (inactive) | 15.2% (inactive)
O=C1C=CC(=Nc2cc3c(cc2Br)-c2ccccc2C3Br)O1 (stereo unspecified) | 23% (inactive) | 99% (active) | 28.9% (inactive) | 20% (inactive) | 99% (active) | 79.8% (active) | 15% (inactive) | 100% (active) | 21.4% (inactive) | 6% (inactive) | 99% (active) | -12.8% (inactive) | 7% (inactive) | 99% (active) | -3.95% (inactive) | 26% (inactive) | 99% (active) | 28.9% (inactive)
Brc1cc2ccccc2c2ccccc12 | 11% (inactive) | 91% (active) | 75.1% (active) | -7% (inactive) | 54% (inactive) | 65.2% (inactive) | 7% (inactive) | 89% (active) | 59.8% (inactive) | 11% (inactive) | 28% (inactive) | -16.1% (inactive) | 23% (inactive) | 81% (active) | 55.3% (inactive) | 41% (inactive) | 91% (active) | 40.8% (inactive)
Cc1c2ccnc(C(N)=O)c2c(C)c2c1[nH]c1ccccc12 | 9% (inactive) | 90% (active) | 76.1% (active) | 12% (inactive) | 98% (active) | 48.1% (inactive) | 7% (inactive) | 84% (active) | 38.6% (inactive) | 11% (inactive) | 79% (active) | 47.1% (inactive) | 7% (inactive) | 97% (active) | 56.1% (inactive) | 12% (inactive) | 97% (active) | 73.9% (active)
CC(C)N(CN1C(=O)N/C(=C/c2cccc(/C=C3/NC(=O)N(CN(C(C)C)C(C)C)C3=O)c2)C1=O)C(C)C | 7% (inactive) | 8% (inactive) | 21% (inactive) | -15% (inactive) | -11% (inactive) | 2.95% (inactive) | -1% (inactive) | 3% (inactive) | -2.5% (inactive) | -19% (inactive) | -15% (inactive) | 63.4% (inactive) | 12% (inactive) | 30% (inactive) | 17.6% (inactive) | 7% (inactive) | 8% (inactive) | -4.65% (inactive)
